In PubChem BioAssay (Tox21):
Records with an inconclusive call do not appear. A call without a number means that no potency is given here. Activity calls are given as the source filed them. Unless noted, calls come from the whole dose curve; as a rule, active = well fitted curve in the direction sought with a large enough effect in the repeat runs; inconclusive = weak or mixed curves; inactive = no such curve, though single readings can be large; an effect the other way counts as inactive or inconclusive.

Key:
[1] = qHTS assay to identify small molecule antagonists of the estrogen related receptor (ERR) signaling pathway - cell viability counter screen (AID 1224818); note: series mostly up to about 46 µM
Method in brief: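 ERR cells, 2,000 per well, compound added after 6 h and incubated 17.5 h at 37 C. Viability read by CellTiter-Fluor fluorescence after a further 30 min at 37 C.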

[2] = qHTS assay to identify small molecule antagonists of the estrogen related receptor (ERR) signaling pathway (AID 1224819;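 note: luminescence from an ERR-driven luciferase reporter measured with One-Glo reagent; series mostly up to about 46 µM; nearly all actives have a fitted effect of over 50% in size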)
Method in brief: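 ERR reporter cell line (NTP) plated at 2,000 cells/well, settled 6 h at 37C/5% CO2, then exposed to LOPAC compounds for 18 h at 37C. One-Glo luciferase luminescence read after 30 min at room temperature.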

[3] = qHTS assay to identify small molecule agonists of the estrogen related receptor (ERR) signaling pathway (AID 1224820)
Method in brief: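 ERR reporter cells (NTP line) plated 2,000/well, incubated 6 h at 37 C/5% CO2, then pinned with compounds in DMSO and held 18 h at 37 C. One-Glo added; luminescence read after 30 min at room temperature.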

[4] = tested on: estrogen-related receptor alpha (ERRalpha) with PGC-1alpha coactivator, human; assay: qHTS assay to identify small molecule antagonists of the estrogen related receptor signaling pathway with the pleiotropic PPARgamma coactivator (PGC) (AID 1224821; calls by dose curve;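 note: series mostly up to about 46 µM; lower luminescence signal means antagonism of PGC/ERR signalling; nearly all actives have a fitted effect of over 50% in size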)
Method in brief: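 Cells engineered for PGC/ERR signalling (line from NTP) were plated 6 h at 37 C/5% CO2, then exposed to DMSO-dissolved compound for 18 h at 37 C. Luciferase activity was read by One-Glo luminescence after 30 min at room temperature.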

[5] = qHTS assay to identify small molecule antagonists of the estrogen related receptor signaling pathway with the pleiotropic PPARgamma coactivator (PGC) cell viability counter screen (AID 1224822; note: series mostly up to about 46 µM)
Method in brief: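 PGC/ERR cells rested 6 h, then compound-treated 17.5 h at 37 C. CellTiter-Fluor added for 30 min at 37 C, viability measured by fluorescence intensity.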

[6] = qHTS assay to identify small molecule agonists of the estrogen related receptor signaling pathway with the pleiotropic PPARgamma coactivator (PGC) (AID 1224823); note: potency is the fitted concentration of half-maximal effect
Method in brief: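 PGC/ERR reporter cells were seeded, rested 6 h at 37 C/5% CO2, then exposed to compounds in DMSO by pin transfer for 18 h at 37 C. Luciferase activity was read as luminescence after One-Glo reagent and 30 min at room temperature.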

| Compound | Potency [1] | Potency [2] | Potency [3] | Potency [4] | Potency [5] | Potency [6] |
| --- | --- | --- | --- | --- | --- | --- |
| O=C(O)Cc1c[nH]c2ccc(O)cc12 | inactive | inactive | inactive | inactive | inactive | inactive |
| NCCCNCCCCNCCCN | inactive | inactive | inactive | inactive | inactive | inactive |
| CC(C)NC[C@@H](O)c1ccc(O)c(O)c1 | inactive | inactive | inactive | inactive | inactive | inactive |
| O=c1cc(-c2ccccc2)[nH]c2nc(Cl)ccc12 | inactive | inactive | inactive | inactive | inactive | inactive |
| OC[C@H]1O[C@@H](n2cnc3c(NC4CCCC4)ncnc32)[C@H](O)C1O (stereo partly specified) | inactive | inactive | inactive | inactive | inactive | 3.1 µM (active) |
| CC(O)C(O)[C@H]1CNc2nc(N)[nH]c(=O)c2N1 (stereo partly specified) | inactive | inactive | inactive | inactive | inactive | inactive |
| Nc1ncnc2c1ncn2[C@@H]1O[C@H](COP(=O)(O)OP(=O)(O)OP(=O)(O)OP(=O)(O)OC[C@@H]2O[C@H](n3cnc4c(N)ncnc43)[C@@H](O)C2O)C(O)[C@H]1O (stereo partly specified) | inactive | inactive | inactive | inactive | inactive | 15 µM (active) |
| CCCCCCCCCC[Si](C)(C)CCC(=O)NC(Cc1ccc(C)cc1)c1ccccc1 (stereo unspecified) | inactive | inactive | inactive | inactive | inactive | inactive |
| O=c1[nH]c2ccccc2c2ccccc12 | inactive | inactive | inactive | inactive | inactive | inactive |
| CCOC(=O)C12CC1/C(=N/O)c1ccccc1O2 (stereo unspecified) | inactive | inactive | inactive | inactive | inactive | inactive |
| CNCCC(Oc1ccccc1C)c1ccccc1 (stereo unspecified) | inactive | inactive | inactive | inactive | inactive | inactive |
